Compound activity from PubChem BioAssay.
Rab9 prom act = Rab9 promoter activation. Huh7 Rab9 promoter-luciferase reporter, luminescence, 24 h. Potency, µM (titrated, usually from 9.22 µM), inactives show at the top dose activation, negative = inhibition, most hits filed as activators. actives 2.8% (n = 320,000). AID 485297; further: % of control where 0% means no effect; nearly all actives have a fitted effect of over 60% in size
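Huh7 reporter line, Rab9 promoter upstream of luciferase. Compound exposure 24 h at 37 °C in reduced-serum medium with 10% FBS. Read-out: luminescence.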
FLuc modulator = firefly luciferase modulation, counter-screen for miR-21 project | P08659 | purified FLuc, Km substrates, luminescence inhibition | Potency, µM (top dose mostly 57.5 µM), for the others: at the highest dose activity change, negative = inhibition, most hits filed as inhibitors | actives 6.9% (n = 360,000) | AID 588342;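 further: plate controls were vehicle for no effect and reference inhibitor for full effect; nearly all actives have a fitted effect of over 55% in size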
Target sequence (P08659 whole entry, looked up): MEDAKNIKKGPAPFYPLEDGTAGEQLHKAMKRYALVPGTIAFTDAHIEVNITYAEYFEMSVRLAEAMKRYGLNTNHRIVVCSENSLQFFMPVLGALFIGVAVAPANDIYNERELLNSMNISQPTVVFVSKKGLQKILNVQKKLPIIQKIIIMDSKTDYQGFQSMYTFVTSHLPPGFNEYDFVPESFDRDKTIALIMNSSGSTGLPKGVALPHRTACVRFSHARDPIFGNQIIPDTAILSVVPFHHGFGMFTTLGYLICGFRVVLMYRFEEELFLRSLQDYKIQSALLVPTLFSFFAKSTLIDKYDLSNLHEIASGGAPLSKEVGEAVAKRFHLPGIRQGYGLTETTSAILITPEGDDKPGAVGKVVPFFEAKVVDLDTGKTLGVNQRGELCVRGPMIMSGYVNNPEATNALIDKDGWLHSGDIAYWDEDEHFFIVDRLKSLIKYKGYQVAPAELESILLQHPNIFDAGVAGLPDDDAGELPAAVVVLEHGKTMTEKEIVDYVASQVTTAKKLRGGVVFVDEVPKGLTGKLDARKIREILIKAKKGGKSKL
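Biochemical qHTS of compounds, final roughly 60 µM downward over six points, against 10 nM purified firefly luciferase using Km concentrations of substrates (10 uM D-luciferin, 10 uM ATP) in Tris acetate pH 7.5 buffer; luminescence output.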
ELG1 genotox = inducers of genotoxicity in HEK293T ELG1-luciferase cells; HEK293T ELG1-luciferase reporter, luminescence, 16 h; Potency, µM (doses to about 46 µM), without a hit: at the highest dose activity change, positive = activation, hits mostly activators; actives 1.3% (n = 330,000); AID 504466; further: % of control where 0% means no effect; nearly all actives have a fitted effect of over 60% in size
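After overnight (16 hr) compound treatment at 37 °C, ELG1-luciferase HEK293T cells were lysed with ONE-Glo; luminescence quantified 30 min later at room temperature.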
SMN2 splice up = increases expression of the SMN2 splice variant; HEK293 SMN2-luciferase splicing reporter, luminescence, 30-36 h; Potency, µM (doses to about 46.1 µM), inactives show at the top dose activity change, positive = activation, hits mostly activators; actives 2.8% (n = 210,000); further: % of control where 0% means no effect; nearly all actives have a fitted effect of over 55% in size
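HEK293 cells carry an SMN2 minigene-luciferase reporter in which exon 7 inclusion puts luciferase in frame. Cells were seeded at 2000 cells/well, attached for 10-12 hours, then exposed to compounds for 30-36 hours at 37C before ONE-Glo luminescence.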
NPC1 promoter act = activators of NPC1 promoter. Huh7 NPC1 promoter luciferase reporter, 24 h. Potency, µM (series often up to 9.22 µM), without a hit: at the top dose activation, most hits filed as activators. actives 2.4% (n = 320,000). AID 485313; further: % of control where 0% means no effect; nearly all actives have a fitted effect of over 60% in size
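Luminescence read-out of NPC1 promoter-driven luciferase in stably transfected Huh7 cells; compounds delivered in DMSO and left 24 h at 37C, 5% CO2, qHTS titration format.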
* marks the source's active call; other numbers are inactive results; ? = inconclusive; . = not tested or not shown; [ ] = remark or other dose. Sampled rows, rich in hits. Any-hit rate of the full collection: about 7.4%. The call rests on the fitted dose curve; in most records, active means well fitted curve in the direction sought with a large enough effect; inconclusive means small, poorly fitted or top-dose-only effect, or another doubt; inactive means no such curve, though single readings can be large; an effect the other way counts as inactive or inconclusive. Potency means the concentration at half of the fitted maximal effect.

SMILES	Rab9 prom act	FLuc modulator	ELG1 genotox	SMN2 splice up	NPC1 promoter act
Oc1c(N=Nc2ccccc2)sc2ccccc12	3.2µM*	0.38µM*	2.3µM*	.	?
O=C(NCC1CCCCC1)c1nnc(C(=O)NCC2CCCCC2)c2c1[nH]c1ccccc12	.	.	.	-2%	.
CC1=C(C(=O)OC2CCCCCC2)C(c2c(F)cccc2Cl)CC(=O)N1 (configuration not stated)	.	?	.	-17%	.
COc1ccc(-c2coc3cc(OC4OC(CO)C(O)C(O)C4O)cc(O)c3c2=O)cc1 (configuration not stated)	2.8µM*	?	?	.	2.8µM*
CCCCOC(=O)Nc1ccc(C(=O)OCCC)cc1	6%	19µM*	?	-11%	23%
COc1ccccc1C1C(C(=O)c2cc3ccccc3o2)=C(O)C(=O)N1CCN1CCOCC1 (configuration not stated)	16%	13µM*	-1%	4%	-2%
Cc1ccc(-c2nc3sc(C(N)=O)c(N)c3c3c2CCCC3)cc1	-6%	0%	-6%	10%	-6%
COc1ccccc1CNC(=O)c1cc2sccc2n1Cc1ccc(F)cc1	.	0%	.	27%	.
COc1ccccc1Oc1ccc(N/C=C/C(=O)c2ccc(C)o2)cc1	?	7.6µM*	12%	22%	?
Cc1cc(C(=O)CSc2n[nH]c(N)n2)c(C)n1-c1ccc(F)cc1	?	19µM*	15%	-12%	?
Cc1ccc(NC(=O)CCCn2c(=O)c3cccn3c3cccnc32)c(C)c1	.	-1%	.	.	.
Cc1cccc(N(CC(N)=O)C2SC(=O)N(Cc3cccc(C(=O)O)c3)C2=O)c1 (configuration not stated)	.	-17%	.	6%	.
COc1ccc(NC(=O)c2cccc([N+](=O)[O-])c2)cc1	?	?	?	43%	?
CN(C)c1ccc(/C=C2\CCC/C(=C\c3ccccc3)C2=O)cc1	24%	12µM*	?	18%	28%
COc1ccccc1N1CCN(S(=O)(=O)c2cc(C(=O)Nc3ccc(Oc4ccccc4)cc3)ccc2F)CC1	.	2%	.	.	.
Nc1c(-c2cccc(Cl)c2)cnn1-c1cccc(C(F)(F)F)c1	9%	?	-3%	-27%	2%
COCCCn1c(SCC(=O)NC2CCCCC2)nc2ccccc2c1=O	6%	-1%	0%	.	-12%
CCCCC1=CC2=C(OC(C)=O)C(=O)C(C)(OC(=O)C3CCCC3)C(=O)C2=CO1 (configuration not stated)	.	.	.	12%	.
O=C(/C=C/c1ccc2c(c1)OCO2)c1ccccn1	3.5µM*	0.34µM*	?	.	2.2µM*
COCCCN=Cc1c(-c2ccccc2)[nH]n(-c2nc3ccccc3s2)c1=O	1%	15µM*	1%	.	-6%
Cc1cccc(-c2nc3scc(CCNS(=O)(=O)c4ccc(Oc5ccccc5)cc4)n3n2)c1	.	-1%	.	.	.
Cn1c(NC(=O)/C=C\c2ccccc2)cc(=O)n(C)c1=O	3.5µM*	?	?	.	30%
CC1CCc2nc(NC(=O)CSc3nc4ccccc4o3)sc2C1 (configuration not stated)	?	6.7µM*	6.5µM*	-81%	?
Cc1cc(C(=O)CSc2nnc(-c3ccccc3)n2-c2ccccc2)c(C)n1-c1ncn[nH]1	-10%	-1%	4%	4%	4%
CSc1nc(-c2ccc(Cl)cc2)nn1S(=O)(=O)c1ccccc1	?	13µM*	18%	13µM*	?
SMILES	Rab9 prom act	FLuc modulator	ELG1 genotox	SMN2 splice up	NPC1 promoter act
CC(C)(C)n1ncc2c(=O)n(CC(=O)Nc3ccc(Cl)cc3)cnc21	2%	1%	-1%	-14%	1%
O=C(Nc1ccccc1)C1=C[C@@H](C2CC2)C[C@@H](OCc2ccc(CO)cc2)O1	18%	11µM*	10%	.	11%
O=C(c1ccc(COc2ccc(F)cc2)o1)n1cccn1	-3%	24µM*	2%	3%	0%
CC(C)(C)C1CCC(OC(=O)c2cncc(Br)c2)CC1 (configuration not stated)	1.8µM*	7.6µM*	?	-38%	?
CC(C)/C=C1\CC/C(=C\c2cccnc2)C1=O	1%	17µM*	2%	-34%	3%
Nc1[nH]c(N=NC(=O)c2ccccc2O)c2ccccc12	2µM*	8.5µM*	15µM*	11µM*	2.8µM*
COc1ccc(CC(=O)Nc2cccc(C(=O)Nc3ccccc3C(=O)O)c2)cc1OC	-9%	17µM*	-1%	7%	1%
Cc1cc(C(=O)CSc2nc3ccccc3o2)c(C)n1C1CC1	2.2µM*	13µM*	18µM*	11µM*	2.2µM*
CC(C)NC(=O)CC(=O)Nc1ccc2nc3n(c(=O)c2c1)CCCCC3	.	-17%	.	-9%	.
CCN(Cc1ccccc1)C(=O)Cn1ncc2c(=O)oc3ccc(C)cc3c21	.	2%	.	-12%	.
CC(=O)Nc1nc(COc2ccccc2)cs1	?	?	10µM*	18µM*	3.2µM*
COc1ccc(-c2cc(C(=O)O)no2)cc1	-3%	-3%	1%	.	-4%
Cc1nc(-c2ccccc2Cl)sc1C(=O)/C=C/N(C)C	1.8µM*	17µM*	?	?	3.2µM*
COc1ccc2nc(NC(=O)c3cccc(OCc4c(C)noc4C)c3)sc2c1	5%	1.5µM*	-17%	-23%	-9%
CN(CC(=O)Nc1ccccc1Br)C(=O)CNC(=O)c1ccc(Oc2ccccc2)cc1	2%	15µM*	0%	.	18%
O=c1c2ccccc2nc2ccc(NCc3cccs3)nn12	1.6µM*	8.5µM*	-20%	16µM*	3.5µM*
CCCCC/C=C\C/C=C\C/C=C\C=C\C1CCCC(=O)O1 (configuration not stated)	.	.	.	-2%	.
Cc1cccc2cc(CN(C(=O)c3cccc(Cl)c3)c3ccccc3)c(=O)[nH]c12	.	2%	.	21%	.
Cc1cc(O)c(CN2CCN(c3ccccc3)CC2)c2oc(=O)cc(C)c12	.	-9%	.	.	.
CC(C)(C)n1cnc2cc(NC(=O)c3cccs3)ccc21	1.3µM*	7.6µM*	?	13µM*	2.5µM*
